MCF10A rereplic – A quantitative high throughput screen for small molecules that induce DNA re-replication in MCF 10a normal breast cells. MCF 10A DNA re-replication, Hoechst nuclear intensity, 48 h. Potency, µM (doses to about 46.1 µM), without a hit: top-dose activity, positive = re-replication, usual class: activators. hit rate 2.9% among 350,000. AID 624296, 2012; also: % of control where 0% means no effect; nearly all actives have a fitted effect of over 50% in size
KB-3-1 cytotox – qHTS assay for MDR1-selective chemotherapeutics: Primary screen using the parental adenocarcinoma cell KB-3-1. KB-3-1 viability, CellTiter-Glo ATP luminescence, 72 h. Potency, µM (highest dose often 46.1 µM), actives largely listed as cytotoxic. hit rate 1.4% among 400,000. AID 1347075, 2019; also: % is scaled to controls: 0 for no effect and ±100 for the full control effect; nearly all actives have a fitted effect of over 60% in size
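Luminescent ATP read-out (CellTiter-Glo) measures survival of drug-naive KB-3-1 cells after 72 h compound exposure at 37 °C. Titration series was screened from lowest to highest concentration, with DMSO vehicle plates as background controls.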
ELG1 DNA repair – qHTS screen for small molecules that inhibit ELG1-dependent DNA repair in human embryonic kidney (HEK293T) cells expressing luciferase-tagged ELG1; HEK293T ELG1-luciferase reporter, luminescence, 16 h; DNA damage induced by 5-fluorouridine; Potency, µM (titrated, usually from 46.1 µM), without a hit: at the top dose activity change, negative = inhibition, usual class: inhibitors; hit rate 2.3% among 330,000; also: % is scaled to controls: 0 for no effect and ±100 for the full control effect; nearly all actives have a fitted effect of over 55% in size
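In this reporter screen, reduction of luminescence relative to DMSO vehicle indicated activity. Compounds and 5-fluorouridine were added together to 2,000 cells per well, incubated for 16 hr at 37 °C, then developed with ONE-Glo.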
KB-V1 MDR tox – qHTS assay for MDR1-selective chemotherapeutics: Primary screen using the drug-selected MDR subline cells KB-V1 | hit rate 3.4% among 400,000 | AID 1347076, 2019 | KB-V1 MDR cells viability, CellTiter-Glo, 72 h | Potency, µM (doses to about 46.1 µM), most hits filed as cytotoxic; also: % is scaled to controls: 0 for no effect and ±100 for the full control effect; nearly all actives have a fitted effect of over 60% in size
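KB-V1 cells (P-gp-expressing MDR subline of KB-3-1) in phenol-red-free DMEM with 10% FBS were exposed to library compounds over a concentration series for 72 h at 37 degrees C. Viability read by CellTiter-Glo luminescence; concentration-effect curves fitted after normalization.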
SW480 rerep – A quantitative high throughput screen for small molecules that induce DNA re-replication in SW480 colon adenocarcinoma cells; Potency, µM (series often up to 46.1 µM), for the others: at the top dose re-replication activation, actives largely listed as activators; AID 624297, 2012; hit rate 1.8% among 340,000; SW480 DNA re-replication, Hoechst DNA content imaging, 48 h; also: % of control where 0% means no effect; nearly all actives have a fitted effect of over 55% in size
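Per well, 250 cells were exposed to pinned compound for 48 hr. Nuclear DNA was visualised with Hoechst (40 min, 37 C) and total object intensity recorded by fluorescence scanning.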
An asterisk follows results filed as active; i = inactive; ? = inconclusive; nt = no result shown. In the library only some 8.2% were active in any assay of this set; here they are far more common. Calls follow the shape of the dose curve; as a rule, active = well fitted curve in the direction sought with a large enough effect; inconclusive = small, poorly fitted or top-dose-only effect, or another doubt; inactive = no such curve, though single readings can be large; an effect the other way counts as inactive or inconclusive. Potency is read from the fitted curve at half-maximal effect.

SMILES	MCF10A rereplic	KB-3-1 cytotox	ELG1 DNA repair	KB-V1 MDR tox	SW480 rerep
CCCCn1c(SCC(=O)c2cc(OC)ccc2OC)nc2cc(S(N)(=O)=O)ccc21	6%	i	8%	i	-3%
CC(=O)/C=C\c1cn(-c2ncc(C(F)(F)F)cc2Cl)c2ccccc12	?	21µM*	-20%	?	?
C=CCNC(=O)Cc1c(OC)ccc2cc(Br)ccc12	-1%	?	-19%	21µM*	2%
CC1=C(SCc2ccccc2)C(=O)c2ccccc2C1=O	3.7µM*	?	nt	?	3.7µM*
O=C(O)c1ccccc1-c1c2ccc(=O)cc-2oc2cc(O)ccc12	-2%	nt	nt	nt	-4%
COc1ccc(/C=N/Nc2nc(=O)[nH]nc2C)cc1OC	?	i	-7%	i	2.9µM*
O=C(NCCc1ccccc1)C1CCC(CNS(=O)(=O)c2ccc(F)cc2)CC1 (centres undefined)	0%	i	?	i	-31%
COc1ccc(-c2cn[nH]c2-c2ccc(OCC(=O)NN)cc2O)cc1OC	-2%	i	2%	i	-2%
Cc1ccc(SCc2nc3ccccc3n2CC(=O)Nc2ccccc2)cc1	?	i	-6%	?	?
CN(Cc1ccccc1)C(=O)CSc1nnc(-c2ccco2)n1-c1ccccc1	2%	i	0%	3.7µM*	-5%
COC(=O)c1ccc(N2C(c3cc(OC)cc(OC)c3)=Cc3ccc(-c4ccc(C(N)=O)cc4)cc3C2CC(=O)C2CC2)cc1 (centres undefined)	nt	?	nt	i	nt
CCOc1ccc(NC(=O)CN2CCN(CC(=O)Nc3ccccc3OC)CC2)cc1	-10%	i	?	i	-3%
COc1ccccc1N1CCN(S(=O)(=O)c2ccc(F)c(C(=O)Nc3ccc(C)c(F)c3)c2)CC1	nt	i	nt	i	nt
COc1cccc(C=Nc2cc(C)cc(C)c2)c1O	1%	i	-9%	i	-4%
COc1ccc(/C=N\NC(=O)c2ccc(-c3ccccc3)cc2)c(OC)c1OC	-3%	i	0%	i	15%
CCS(=O)(=O)N1Cc2ccccc2CC1C(=O)N1CCN(c2ccccc2)CC1 (centres undefined)	11%	i	6%	10µM*	3%
CCOc1ccc(C)cc1S(=O)(=O)n1cnc2ccccc21	23µM*	13µM*	?	?	?
C/C(=N\NC(=S)Nc1cc(S(=O)(=O)N2CCOCC2)ccc1Cl)c1ccccc1F	?	?	?	3.7µM*	?
Cc1ccc2nc(NC(=O)C3CCCN(S(=O)(=O)c4cccc5nsnc45)C3)sc2c1 (centres undefined)	17%	i	18µM*	?	11%
O=c1cc(O)c2sc(Nc3ccc(F)c(Cl)c3)nc2[nH]1	18%	21µM*	1%	i	1%
COc1ccccc1CNc1nc(NCc2ccccc2F)c2sccc2n1	nt	?	nt	18µM*	nt
Cc1ccc2c(CN3CCN(Cc4ccc5c(c4)OCO5)CC3)cc(=O)oc2c1C	0%	i	?	i	-3%
CCOC(=O)c1c(C)n(-c2ccccc2)c2ccc(OC(=O)c3ccc(OCC)c(OCC)c3)cc12	nt	i	nt	?	nt
COc1ccc(NC(=O)Cc2ccc(C)c(C)c2)cc1S(=O)(=O)N1CCCCC1	0%	?	26µM*	9.2µM*	-5%
